Here are results for 31 compounds from PubChem BioAssay (NCI).

Each structure is given as a SMILES string. Values joined by “and” are separate entries in the source; they are usually repeats but may differ in a detail not shown here. Equal entries are not always repeated. About 83,000 compounds went through this panel and 20% of them were active in at least one assay; those are over-represented in the sample as a whole.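 Assay: single dose, 48 h. Readout: percent growth (0 = no net growth; negative = cell death). Active: <10.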 Values without a mark were called inactive. Active and inactive are the calls of the source.

The test deals with HL-60(TB) leukemia. The experiment in a line: NCI-60 one-dose screen, 48 h (100 = growth as untreated, 0 = no growth, -100 = all killed). The settings on record: 10 µM unless noted.
For the compound `c1ccc2c(CC3=NCCN3)cccc2c1`, the growth is 107% and 103%.

As to `CCCC(O)Cn1ncc(C(=O)OCC)c1NC(=O)NCc1ccccc1F` (stereo unspecified), the growth is 81.6%.

For `O=[N+]([O-])c1ccc2c(N=Nc3ccc4ccccc4c3O)c(O)cc(S(=O)(=O)O)c2c1`, the growth was 108%.

Turning to `O=Cc1c(O)c2ccccc2[nH]c1=O`, the growth is 126%.

With `CCN1C(=O)N(CC)C2C1NN=c1s/c(=C\c3ccc(Cl)cc3Cl)c(=O)n12` (stereo unspecified), the growth is -52.1% (active).

Consider `CC(Oc1ccc(C(=O)NS(=O)(=O)C(C)(C)C)cc1C(F)(F)F)c1ccc(Oc2ccccc2)cn1` (stereo unspecified), for which the growth was 72.2%.

Turning to `CCN(CC)CCCC(C)N=c1cc(Nc2cc(=NC(C)CCCN(CC)CC)c3cc(OC)ccc3o2)oc2ccc(OC)cc12` (stereo unspecified), the growth was -65.3% (active).

`O/N=C(/c1ccccc1)c1ccc2c3c(cccc13)CC2`: the growth was 86.9% and 101%.

On to `O=C(O)/C=C(\c1nc2ccc([N+](=O)[O-])cc2[nH]1)c1cc(Cl)ccc1O`, for which the growth is 10.8%.

In the case of `CCN1CC(=O)N(/N=C2\C(=O)Nc3ccccc32)C1=S`, the growth was 82.7%.

On to `CCCCCCCCCCCCNC(=O)[C@H]1CSC(c2ccsc2)N1` (stereo partly specified), for which the growth was -12.6% (active).

As to `Cc1nc2cncc(C#Cc3cncc(C(=O)Nc4ccc(CN5CCN(C)CC5)c(C(F)(F)F)c4)c3)c2nc1C`, the growth is -8.15% (active).

Take `CCCCCCCCCCCCCCNc1nc(CO)ncc1-c1ccc(C(F)(F)F)cc1`: the growth was 99.1%.

As to `Cc1ccc2cccc([N+](=O)[O-])c2n1`, the growth is 93.2% and 94.6%.

In the case of `C=C1C(=O)O[C@H]2[C@H]1CC/C(C(=O)NCCOCCOCC(=O)Nc1ccc(OC)c(C(N)=O)c1O)=C\CC[C@@]1(C)O[C@@H]21`, the growth was 81.3%.

Regarding `CC(=O)N[C@H](C(=O)N[C@@H](CCCNC(=N)N)C(=O)N[C@@H](CCCCN)C(=O)N[C@@H](CCCNC(=N)N)C(=O)N[C@]1(C)CCC/C=C\CCC[C@@](C)(C(=O)N[C@@H](CC(C)C)C(=O)N[C@@H](CC(C)C)C(=O)N[C@@H](CCC(N)=O)C(=O)N[C@@H](CCC(=O)O)C(=O)N[C@@H](CCCNC(=N)N)C(=O)N[C@@H](CCC(=O)O)C(=O)N[C@@H](CC(C)C)C(=O)N[C@H](C(=O)N[C@@H](CCC(=O)O)C(N)=O)C(C)C)NC(=O)[C@H](CCCNC(=N)N)NC(=O)[C@H](CC(C)C)NC1=O)C(C)C`, the growth was 104%.

For the compound `Cc1ccc(NC(=O)Nc2ccc(-c3cccnc3)cc2N2CCC(CO)CC2)cc1`, the growth was 13.9%.

As for `O/N=C/c1ccc(O)cc1O`, the growth was 96.9%.

With `Cn1cnc([N+](=O)[O-])c1Sc1ncn[nH]1`, the growth is 105%.

Regarding `CN(CCn1sc(=O)n(Cc2ccccc2)c1=O)Cc1ccc2c(Cl)cc(Cl)c(O)c2n1`, the growth was 40.7%.

Regarding `CCN(CC)CCC(CNc1ccnc2cc(Cl)ccc12)c1ccc(OC)cc1` (stereo unspecified), the growth was 63.7% and 61.7%.

In the case of `O=C(C[n+]1ccccc1)c1ccc2ccccc2c1`, the growth was 101%.

On to `C=C1C(=O)O[C@H]2[C@H]1CC/C(COC(=O)OC/C1=C/CC[C@@]3(C)O[C@H]3[C@H]3OC(=O)[C@@H](CN(C)C)[C@@H]3CC1)=C\CC[C@@]1(C)O[C@@H]21`, for which the growth was -43% (active).

On to `CC(C)(C)c1cc(C(=O)Nc2ccc(C(=O)NCCN)cc2)cc(C(C)(C)C)c1`, for which the growth was -68.4% (active).

Turning to `Cn1cc(C(=O)c2nc(-c3c[nH]c4ccccc34)no2)c2ccccc21`, the growth is 58.5%.

Consider `C=C(C)[C@@H]1CC[C@]2(C(=O)OC)CC[C@]3(C)[C@H](CC[C@@H]4[C@@]5(C)C/C(=C/NC(N)=S)C(=O)C(C)(C)[C@@H]5CC[C@]43C)[C@@H]12`, for which the growth was 95%.

With `O=C(NN1C(=O)CSC1c1ccc(Cl)cc1)c1[nH]c2ccc(F)cc2c1-c1ccccc1` (stereo unspecified), the growth is 35.5%.

In the case of `FC(F)(F)c1ccc(-c2cn3nc(-c4c[nH]c5ccc(Br)cc45)sc3n2)cc1`, the growth is 96.9%.

As for `COC(=O)CCCNS(=O)(=O)c1cc(C(=O)Nc2ccc(NC(=O)c3cc(S(=O)(=O)NCCCC(=O)OC)c(O)c(O)c3O)cc2)c(O)c(O)c1O`, the growth was 68%.

Consider `NCCCOc1cc2ccccc2cc1C(=O)NCCCOc1cc2ccccc2cc1C(=O)Nc1ccc(Cl)cc1O`, for which the growth is -62% (active).

Consider `Cc1nc2ncnc(Cl)c2[nH]1`, for which the growth is 75.4%.
